According to publication PMC5540273 (PLoS ONE, 2017):

Legend:
Details in all cases: concentration: 1 μM, replicates: in singlicate; n = 1
[1] = tested on: HIPK4
[2] = tested on: HPK1
[3] = tested on: HUNK
[4] = tested on: ICK
[5] = tested on: IGF1R
[6] = tested on: T1, IKK-alpha
T1 construct: gene CHUK

[7] = tested on: T2, IKK-beta
T2 construct: gene IKBKB

[8] = tested on: T3, IKK-epsilon
T3 construct: gene IKBKE

[9] = tested on: INSRR
[10] = tested on: INSR
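Further: KINOMEscan kinase panel screen.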

| Structure (SMILES) | %Inh [1] [%] | %Inh [2] [%] | %Inh [3] [%] | %Inh [4] [%] | %Inh [5] [%] | %Inh [6] [%] | %Inh [7] [%] | %Inh [8] [%] | %Inh [9] [%] | %Inh [10] [%] |
| --- | --- | --- | --- | --- | --- | --- | --- | --- | --- | --- |
| COc1ccc(Nc2nccc(NCCNC(=O)Nc3cc(C)ccc3C)n2)cc1 [GSK1379899] | 0 | 40 | 0 | 18 | 7 | 8 | 9 | 1 | 0 | 0 |
| CC[C@@H]1CO[C@H](C(=O)Nc2ccccc2)CN1c1cc(-c2ccc3c(N)n[nH]c3c2)nc(NC)n1 [GSK2376236] | 0 | 15 | 0 | 0 | 0 | 0 | 1 | 6 | 0 | 10 |
| Nc1ncnc2occ(-c3ccc4c(c3)CCN4C(=O)Cc3cc(F)ccc3F)c12 [GSK2645446] | 0 | 31 | 0 | 0 | 0 | 0 | 0 | 41 | 0 | 0 |
| Cn1cncc1C(=O)NC1CCN(c2ccnc(Nc3ccc(F)cc3)n2)C1 (stereo not shown) [GSK1379717] | 0 | 68 | 0 | 31 | 0 | 25 | 17 | 33 | 0 | 10 |
| COC(=O)c1cccc(NC(=O)NC2CCN(c3ccnc(Nc4ccc(OC)cc4)n3)C2)c1 (stereo not shown) [GSK1379746] | 0 | 41 | 0 | 12 | 1 | 44 | 18 | 29 | 0 | 0 |
| O=C1NC(=O)C(c2ccc(Cl)cc2)=C1Nc1ccc(O)cc1 [SB-340867] | 0 | 35 | 0 | 0 | 0 | 0 | 0 | 0 | 0 | 0 |
| O=c1cc(N2CCOCC2)nc2n(Cc3cccc(Cl)c3Cl)c3ccccc3n12 [GSK2299009] | 0 | 19 | 0 | 14 | 5 | 0 | 0 | 37 | 7 | 0 |
| CC(C)c1cc(-c2ccc3c(N)n[nH]c3c2)nc(N)n1 [GSK2250882] | 30 | 45 | 0 | 0 | 6 | 0 | 4 | 10 | 0 | 4 |
| CSc1ccc(-c2nc3n(c2-c2ccncc2)CCC3)cc1 [SKF-105561] | 2 | 0 | 21 | 18 | 0 | 5 | 6 | 12 | 0 | 5 |
| COC(=O)C(Cc1ccccc1)NC(=O)NC1CCN(c2ccnc(Nc3ccc(F)cc3)n2)C1 (stereo not shown) [GSK1379714] | 0 | 51 | 0 | 0 | 8 | 0 | 0 | 34 | 0 | 1 |
| Cc1ccc(NC(=O)Nc2ccccc2)cc1-c1ccc(C(=O)Nc2ccncc2)cc1 [GSK1398471] | 10 | 37 | 22 | 2 | 11 | 0 | 0 | 5 | 0 | 3 |
| COc1ccc(-c2coc3ccc(-c4nnc(C)o4)cc23)cc1 | 8 | 0 | 0 | 0 | 12 | 0 | 0 | 0 | 0 | 14 |
| Cc1c(Cn2c(C)c(C)n3c(=O)cc(N4CCOCC4)nc23)cccc1C(F)(F)F [GSK2328680] | 0 | 33 | 0 | 0 | 0 | 7 | 0 | 0 | 52 | 0 |
| Cn1cncc1-c1cc2c(Nc3ccc(OCc4ccccc4)cc3)ncnc2cn1 [GW281179] | 0 | 25 | 8 | 5 | 4 | 0 | 6 | 4 | 0 | 2 |
| Cc1nccc(-c2c(-c3ccc(F)cc3)ncn2CCCN2CCOCC2)n1.Cl [SB-282975] | 50 | 3 | 16 | 39 | 3 | 14 | 12 | 0 | 11 | 3 |
| COc1ccc2cc(-c3nc(-c4ccccc4C(C)C)[nH]c3-c3ccncc3)ccc2c1 [SB-660566] | 0 | 37 | 0 | 22 | 9 | 19 | 26 | 14 | 1 | 5 |
| CCn1c(-c2c(N)noc2C)nc2cnccc21 [SB-737856] | 0 | 41 | 0 | 4 | 0 | 7 | 0 | 0 | 0 | 0 |

| Structure (SMILES) | %Inh [1] [%] | %Inh [2] [%] | %Inh [3] [%] | %Inh [4] [%] | %Inh [5] [%] | %Inh [6] [%] | %Inh [7] [%] | %Inh [8] [%] | %Inh [9] [%] | %Inh [10] [%] |
| --- | --- | --- | --- | --- | --- | --- | --- | --- | --- | --- |
| COc1ccc(Nc2nccc(-c3ccc(NC(=O)c4cc5cc(F)ccc5[nH]4)cc3)n2)cc1 [GSK1229496] | 0 | 38 | 0 | 0 | 0 | 0 | 0 | 8 | 0 | 0 |
| Fc1ccc(-c2nn3cccc(F)c3c2-c2ccncc2)cc1 [GW475620] | 22 | 0 | 0 | 0 | 47 | 0 | 0 | 14 | 0 | 13 |
| CC(=O)c1c(C)c2cnc(Nc3ccn(C)n3)nc2n(C2CCCC2)c1=O | 0 | 0 | 0 | 0 | 1 | 0 | 0 | 0 | 0 | 0 |
| CNc1cc(-c2ccc3c(N)n[nH]c3c2)nc(N)n1 [GSK2224810] | 14 | 41 | 5 | 12 | 0 | 6 | 0 | 39 | 0 | 19 |
| CNC(=O)c1ccc(C)c(-n2c(C)cc(OCc3ccc(F)cc3F)c(Br)c2=O)c1 | 0 | 0 | 0 | 0 | 0 | 0 | 0 | 0 | 6 | 0 |
| CS(=O)(=O)CCNCc1nc(-c2ccc3ncnc(Nc4ccc5c(cnn5Cc5ccccc5)c4)c3c2)cs1.Cl.Cl [GW569716] | 0 | 32 | 28 | 2 | 19 | 38 | 8 | 0 | 0 | 0 |
| COc1ccc(CSc2nnc(-c3ccc4nccn4c3)o2)cc1C(F)(F)F | 6 | 0 | 0 | 0 | 0 | 10 | 7 | 11 | 8 | 5 |
| Nc1cccc(-c2ccc3c(N)n[nH]c3c2)n1 [GSK2192730] | 0 | 35 | 0 | 9 | 0 | 0 | 18 | 0 | 0 | 3 |
| COc1cccc(C2=C(Nc3cc(Cl)c(O)c(Cl)c3)C(=O)NC2=O)c1 [SB-390767] | 0 | 43 | 0 | 27 | 5 | 37 | 56 | 0 | 0 | 0 |
| COc1nccc(-c2c(-c3ccc(F)cc3)ncn2CCCN2CCOCC2)n1 [SB-282852] | 0 | 21 | 0 | 16 | 0 | 26 | 21 | 8 | 0 | 0 |
| CS(=O)(=O)CCNCc1nc(-c2ccc3ncnc(Nc4ccc(OCc5ccccc5)c(Cl)c4)c3c2)cs1.Cl [GW582764] | 0 | 44 | 5 | 0 | 4 | 28 | 5 | 0 | 0 | 0 |
| Cc1ccccc1Cn1ccn2c(=O)cc(N3CCOCC3)nc12 [GSK2269905] | 0 | 32 | 7 | 0 | 2 | 0 | 12 | 0 | 0 | 17 |
| O=C(Nc1n[nH]c2cc(-c3ccsc3)ccc12)C1CC1 [SB-732932] | 17 | 0 | 0 | 63 | 0 | 9 | 9 | 0 | 14 | 9 |
| Cn1cnc2c(N)ncnc21 [SKF-97623] | 0 | 33 | 17 | 0 | 46 | 0 | 0 | 0 | 0 | 0 |
| COc1ccc(Nc2nccc(N3CCC(NC(=O)C(C)c4ccc(Cl)cc4)CC3)n2)cc1 (stereo not shown) [GSK1379812] | 0 | 39 | 10 | 0 | 0 | 0 | 0 | 100 | 0 | 15 |
| Cc1ccc(NC(=O)Nc2ccc(Cl)c(C(F)(F)F)c2)cc1-c1ccc(C(=O)Nc2ccncc2)cc1 [GSK1398470] | 8 | 56 | 9 | 4 | 26 | 0 | 0 | 29 | 5 | 23 |
| COc1ccc(Nc2nccc(N3CCC(NC(=O)c4cc5ccccc5s4)C3)n2)cc1 (stereo not shown) [GSK1379738] | 0 | 48 | 0 | 10 | 0 | 21 | 25 | 28 | 0 | 5 |
